# Reference: PubChem BioAssay (EPA / NIEHS)
# Calls of active or inactive are those of the source. Rule for the calls: active = hit-call score of the fitted dose curve at least 0.9, where 1 is the maximum; inactive = score below 0.9.
# Target: Transcriptional activator Myb (Homo sapiens) (UniProt P10242)
# Assay: ATG_Myb_CIS: Attagene CIS-FACTORIAL HepG2 Assay for human Myeloblastosis (Myb) Proto-Oncogene Transcription Factor (AID 2282986)
# Settings: HepG2 Attagene CIS-FACTORIAL Myb reporter transcription; actives raise or lower the signal
# Protocol: ATG_CIS is a cell-based, multiplexed-readout assay that uses HepG2, a human liver cell line, with measurements taken at 24 hours after chemical dosing in a 24-well plate.ATG_Myb_CIS is one of 52 assay component(s) measured or calculated from the ATG_CIS assay. It is designed to make measurements of mRNA induction, a form of inducible reporter, as detected with fluorescence intensity signals by Reverse transcription polymerase chain reaction (RT-PCR) and Capillary electrophoresis technology.Data from the assay component ATG_Myb_CIS was analyzed into 1 assay endpoint. This assay endpoint, ATG_Myb_CIS, was analyzed with bidirectional fitting relative to DMSO as the negative control and baseline of activity. Using a type of inducible reporter, measures of mRNA for gain or loss-of-signal activity can be used to understand the reporter gene at the transcription factor-level as they relate to the gene MYB. Furthermore, this assay endpoint can be referred to as a primary readout, because this assay has produced multiple assay endpoints where this one serves a reporter gene function. To generalize the intended target to other relatable targets, this assay endpoint is annotated to the dna binding intended target family, where the subfamily is MYB proteins.
# Human liver HepG2 cells are transiently transfected with multiple reporter transcription units (MRTUs) in 6-well plates using FuGene 6 reagent (Roche; 3 ml FuGene/1 mg DNA). The MRTU constructs are regulated by a cis-regulating element (promoter). […] A major difference between the CIS and TRANS system is that in CIS activities of endogenous TFs are measured, whereas the TRANS assay evaluates changes in activities of exogenous, chimeric NR-Gal4 proteins. […] At the end of 24 hour incubation, total RNA was isolated using TriZol reagent (Invitrogen). The isolated RNA is then reverse-transcribed using oligo(dT) primer and Mo-MLV reverse transcriptase (Invitrogen) with DNAse I (Ambion) treatment for 30 min. The one-tenth of the produced cDNA was amplified by PCR using Taq DNA polymerase (Invitrogen) and two reporter sequence-specific primers. The PCR products were fluorescently labeled by primer extension with 6-arboxyfluorescein (6-FAM) 5'-labeled reporter sequence-specific primer (2 min at 95 C, 20 s at 68 C and 10 min at 72 C) and these products were digested with 5U of HpaI (New England Biolabs) for 2h at 37 C. The fragments were purified using Qiaquick PCR columns (Qiagen), analyzed on an ABI 3130xL genetic analyzer (Applied Biosystems) with peak positions identified by using a set of X-rhodamine (ROX)-labeled MapMarker1000 molecular weight standards (BioVentures). The raw capillary electrophoresis data was processed using Attagraph software (Attagene).
# Chain of Transcriptional activator Myb (Homo sapiens) (P10242 whole entry, looked up): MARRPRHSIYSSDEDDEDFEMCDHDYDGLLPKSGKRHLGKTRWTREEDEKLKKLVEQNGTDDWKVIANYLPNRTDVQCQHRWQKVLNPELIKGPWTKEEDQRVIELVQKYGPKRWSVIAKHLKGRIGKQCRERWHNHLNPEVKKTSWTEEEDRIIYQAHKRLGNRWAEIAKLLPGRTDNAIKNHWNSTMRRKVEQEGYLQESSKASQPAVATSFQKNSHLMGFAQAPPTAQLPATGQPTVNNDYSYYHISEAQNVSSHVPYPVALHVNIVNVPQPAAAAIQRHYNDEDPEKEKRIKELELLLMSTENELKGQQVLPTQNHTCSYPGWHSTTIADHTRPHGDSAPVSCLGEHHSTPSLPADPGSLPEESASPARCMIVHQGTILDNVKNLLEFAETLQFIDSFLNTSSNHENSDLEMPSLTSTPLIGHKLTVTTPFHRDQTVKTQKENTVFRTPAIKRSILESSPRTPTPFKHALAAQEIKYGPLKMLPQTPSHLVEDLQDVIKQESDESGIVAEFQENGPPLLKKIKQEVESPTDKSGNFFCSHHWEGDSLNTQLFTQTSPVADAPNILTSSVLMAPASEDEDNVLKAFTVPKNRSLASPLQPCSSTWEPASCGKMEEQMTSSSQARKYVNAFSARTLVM
row,SMILES,outcome
1,CN(C)c1ccc(C=O)cc1,inactive
2,O=c1cc[nH]cc1,inactive
3,c1ccc(Sc2ccccc2)cc1,inactive
4,CC1(C)CC(=O)CC(C)(C)N1,inactive
5,[O-]/[N+](=N\O)c1ccccc1,inactive
6,COc1ccccc1O,inactive
7,CC(C)C(=O)c1ccccc1,inactive
8,S=c1[nH][nH]c(=S)s1,inactive
9,CCCCCCCCCCCCOCCOS(=O)(=O)O,inactive
10,CN(C)CCC=C1c2ccccc2CCc2ccccc21,inactive
11,CCOC(=O)C(=O)OCC,inactive
12,CCCCOCC(C)OCC(C)O (stereo not given),inactive
13,CC/C=C\CCCCO,inactive
14,CC(=O)CCC=C(C)CCC=C(C)C,inactive
15,CC(O)COCC(C)O (stereo not given),inactive
16,CCCCC(CC)COCCO (stereo not given),inactive
17,CCCCCCCCOC(C)=O,inactive
18,CC/C=C\CCOC(C)OCC (stereo not given),inactive
19,CC1=CC(O)CC(C)(C)C1 (stereo not given),inactive
20,CC1=C(C=O)C(C)(C)CCC1,inactive

row,SMILES,outcome
1,C=C(C)CCCC(C)CCO (stereo not given),inactive
2,CC(=O)C1=C(C)[C@@H]2C[C@@]3(C1)[C@H](C)CC[C@H]3C2(C)C,inactive
3,CC1(C)CC(N)CC(C)(CN)C1 (stereo not given),inactive
4,CC/C=C\C#N,inactive
5,CCCCCCCCOS(=O)(=O)O,inactive
6,O=C(O)c1ccc(C(=O)O)c(C(=O)O)c1,inactive
7,CC(C)(C)c1cccc(O)c1,inactive
8,Cc1cc(O)c(C)c(C)c1O,inactive
9,Cc1cc(O)c2c(c1)C(=O)c1cc(O)cc(O)c1C2=O,inactive
10,COC(=O)C(C)Oc1ccc(Oc2ncc(C(F)(F)F)cc2Cl)cc1 (stereo not given),inactive
11,CC(=O)CCC(=O)O,inactive
12,CC(C)CCOC(=O)CC(C)C,inactive
13,CCC(=O)OC/C=C(\C)CCC=C(C)C,inactive
14,CCCCCCCCCCOC(=O)c1ccccc1C(=O)OCCCCCCCC,inactive
15,CCOc1ccc(NC(C)=O)cc1,inactive
16,Nc1ccn([C@H]2CC[C@@H](CO)O2)c(=O)n1,inactive
17,CCOC(=O)CC1(C)OCC(C)O1 (stereo not given),inactive
18,CC(O)CNCC(C)O (stereo not given),inactive
19,CCCCCCCCCCCCOC(C)=O,inactive
20,COc1ccccc1NC(=O)CC(C)=O,inactive
